Bioassay records (PubChem)
SMN2 splice up = qHTS Assay for Enhancers of SMN2 Splice Variant Expression; AID 1458, 2008; 210,000 tested, 2.8% active; Potency, µM (doses to about 46.1 µM), for inactives: top-dose activity change, positive = activation, hits mostly activators; HEK293 SMN2-luciferase splicing reporter, luminescence, 30-36 h; note: % of control where 0% means no effect; nearly all actives have a fitted effect of over 55% in size
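HEK293 cells carry an SMN2 […]–luciferase reporter in which exon 7 inclusion puts luciferase in frame. Cells were plated 10-12 h before compound addition, then incubated 30-36 h at 37C. ONE-Glo luminescence was read; sodium butyrate at 4.5 mM final served as control.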
KinaseGlo FLuc = Counterscreen for Luciferase (Kinase-Glo TM) Inhibition | Luciferin 4-monooxygenase (Photuris pensylvanica), Q27757 | Kinase-Glo luciferase, ATP luminescence, 8 min | Potency, µM (doses to about 38.3 µM), inactives show top-dose activity change, negative = inhibition, hits mostly inhibitors | 200,000 tested, 0.28% active | AID 1379, 2008; note: % is set by controls: 0 for no effect and ±100 for the full control effect; nearly all actives have a fitted effect of over 60% in size
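Light output from Kinase-Glo luciferase with luciferin and 10 uM ATP in 50 mM imidazole pH 7.2, KCl, MgCl2, Tween 20, BSA; compound pin-delivered, 8-min ambient incubation, then luminescence read.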
Rab9 promoter act = qHTS Assay for Rab9 Promoter Activators; Huh7 Rab9 promoter-luciferase reporter, luminescence, 24 h; Potency, µM (series often up to 9.22 µM), for inactives: top-dose activation, negative = inhibition, actives largely listed as activators; 320,000 tested, 2.8% active; AID 485297, 2010; note: % of control where 0% means no effect; nearly all actives have a fitted effect of over 60% in size
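Huh7 cells stably carrying Rab9 promoter–luciferase reporter, plated 1500 cells/well, compound added after 2 h and incubated 24 h at 37 °C; luciferase luminescence then read after 10 min with detection reagent.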
FLuc counter = qHTS profiling assay for firefly luciferase inhibitor/activator using purifed enzyme and Km concentrations of substrates (counterscreen for miR-21 project) | Luciferin 4-monooxygenase (Photinus pyralis), P08659 | purified FLuc, Km substrates, luminescence inhibition | Potency, µM (top dose mostly 57.5 µM), without a hit: at the top dose activity change, negative = inhibition, usual class: inhibitors | 360,000 tested, 6.9% active | AID 588342, 2011;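 note: plate controls were vehicle for no effect and reference inhibitor for full effect; nearly all actives have a fitted effect of over 55% in size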
Target sequence (P08659 whole entry, looked up): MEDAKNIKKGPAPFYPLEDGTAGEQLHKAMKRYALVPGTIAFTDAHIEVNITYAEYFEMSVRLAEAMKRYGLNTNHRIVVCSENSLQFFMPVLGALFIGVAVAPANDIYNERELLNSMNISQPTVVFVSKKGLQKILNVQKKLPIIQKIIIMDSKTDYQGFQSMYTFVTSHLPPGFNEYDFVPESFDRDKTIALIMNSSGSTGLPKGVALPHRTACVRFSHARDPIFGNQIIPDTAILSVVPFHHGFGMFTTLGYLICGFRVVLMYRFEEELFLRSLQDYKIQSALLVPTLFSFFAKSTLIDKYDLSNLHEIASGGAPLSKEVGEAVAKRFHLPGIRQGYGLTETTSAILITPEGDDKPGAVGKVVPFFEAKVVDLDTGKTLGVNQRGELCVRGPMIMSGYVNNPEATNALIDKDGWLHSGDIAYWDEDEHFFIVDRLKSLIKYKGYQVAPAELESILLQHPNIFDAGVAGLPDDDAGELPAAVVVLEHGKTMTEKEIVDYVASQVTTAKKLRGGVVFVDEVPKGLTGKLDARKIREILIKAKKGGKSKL
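Purified P. pyralis luciferase, 10 nM final, with Km-level 10 uM D-luciferin and 10 uM ATP in 50 mM Tris acetate pH 7.5, 10 mM Mg acetate, 0.01% Tween-20, 0.05% BSA; 6-point qHTS titration about 60 µM downward; luminescence read.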
NPC1 prom act = qHTS Assay for NPC1 Promoter Activators. Huh7 NPC1 promoter luciferase reporter, 24 h. Potency, µM (highest dose often 9.22 µM), for the others: at the top dose activation, usual class: activators. 320,000 tested, 2.4% active. AID 485313, 2010; note: % of control where 0% means no effect; nearly all actives have a fitted effect of over 60% in size
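Luminescence read-out of NPC1 promoter-driven luciferase in stably transfected Huh7 cells; compounds delivered in DMSO and left 24 h at 37C, 5% CO2, qHTS titration format.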
An asterisk follows results filed as active; ? = inconclusive; · = no result given; [ ] = remark or other dose. Only some compounds are listed: those with a hit (about 7.3% of all), similar ones and a draw of the others. Calls come from the whole dose curve; as a rule, active = well fitted curve in the direction sought with a large enough effect; inconclusive = small, poorly fitted or top-dose-only effect, or another doubt; inactive = no such curve, though single readings can be large; an effect the other way counts as inactive or inconclusive. Potency is the fitted concentration of half-maximal effect.

SMILES | SMN2 splice up | KinaseGlo FLuc | Rab9 promoter act | FLuc counter | NPC1 prom act
CC1=NN(c2ccc(S(=O)(=O)O)cc2C)C(=[OH+])[C@H]1N=Nc1cc(S(=O)(=O)O)ccc1C(=O)O.O.[Cr] | -10%[9.22 µM] | -6%[7.66 µM] | · | · | ·
COc1ccc(CNC(=O)c2ccc(C(C)C)cc2)cc1 | 13µM* | -3% | 2.2µM* | 9.5µM* | 3.5µM*
Cc1ccc2c(c1N)C(=O)c1ccccc1C2=O | ? | · | ? | 4.3µM* | 3.2µM*
Clc1nc(Cl)nc(Nc2ccccc2Cl)n1 | 6% | · | · | · | ·
CN(C)c1ccc(/C=C2/C(=N\O)C3CCN2CC3)cc1 | · | · | 2.8µM* | 19µM* | ?
Cc1cc(C(=O)Nc2ccc3c(c2)OCCO3)nn1C(C)(C)C | · | · | 3.5µM* | 7.6µM* | 4.5µM*
CC(C)(C)c1ccc(C(=O)Nc2ccc(Cl)cc2C(=O)c2ccccc2)cc1 | -16% | · | · | -5% | ·
COc1ccccc1OCCCn1cc(C=O)c2ccccc21 | · | -2% | 0.5µM* | ? | ?
O=C(O)C(Cl)(Cl)Br | -4% | · | · | · | ·
CC1CCCN(CC(=O)c2ccc(Cl)c(Cl)c2)C1 (stereo unspecified) | -3% | 4% | -5% | -4% | -5%
COc1ccccc1N(CC(=O)NC1CCCC1)C(=O)c1cnn(C(C)C)c1 | ? | 1% | ? | 15µM* | ?
CN(C)c1ccc(/C=C/c2cc[n+](C)c3ccccc23)cc1 | -100% | 13µM* | -30%[1.84 µM] | ? | -38%
Cc1ccc(S(=O)(=O)N2CCN(C(=O)COC(=O)Cc3ccccc3)CC2)c(C)c1 | · | · | -1% | -2% | -1%
NCCc1ccc(S(=O)(=O)O)cc1[N+](=O)[O-] | -4%[9.22 µM] | -1%[7.66 µM] | · | · | ·
O=C1C2C3CCC(C3)C2C(=O)N1c1ccc(OS(=O)(=O)c2ccccc2)cc1 (stereo unspecified) | -27% | -2% | 1.1µM* | 12µM* | 3.5µM*
CCCCCCCC(=O)Cl | -3% | · | · | · | ·
N#CC(C#N)=NNc1ccc(-n2ccc(C(F)(F)F)n2)cc1 | · | · | -41% | 15µM* | -35%
O=[As](O)(O)c1ccc(N=Nc2ccc(O)cc2)cc1 | -1%[9.22 µM] | -3%[7.66 µM] | -2% | 13µM* | 0%
CC(=O)[O-].CC(=O)[O-].O.O.[Cd+2] | -51% | · | · | · | ·
O=C(O)c1ccc(-n2c(O)c(/C=C3\C=Nc4ccccc43)c(=O)[nH]c2=O)cc1 | · | · | -4% | 19µM* | 2%
O=C(CN1C(=O)COc2ccccc21)N1CCC2(CC1)OCCO2 | · | · | -1% | -1% | 1%
O=C(c1ccc(CNS(=O)(=O)c2ccccc2)cc1)N1CCC2(CC1)OCCO2 | -38% | 1% | 3.5µM* | ? | ?
C#CCN1C(=O)S/C(=C\c2ccc(N3CCOCC3)cc2C)C1=O | 22% | 1% | 2.8µM* | 2.4µM* | ?
CN(C)c1nc(-c2ccccc2)[n+](C)s1 | · | · | 5% | 1% | -4%
CCC(=O)Nc1ccc(C(=O)OCc2ccccc2Cl)cc1 | -14% | -1% | ? | 19µM* | ?
SMILES | SMN2 splice up | KinaseGlo FLuc | Rab9 promoter act | FLuc counter | NPC1 prom act
N#CCCCC[N+]12CN3CN(CN(C3)C1)C2 | -10%[9.22 µM] | -5%[7.66 µM] | · | · | ·
CC(=O)C1=NOC(CNc2ncc(C(F)(F)F)cc2Cl)C1 (stereo unspecified) | 18% | 3% | ? | 27µM* | 18%
O=C(CN1CCN(Cc2ccc(Cl)cc2)C1=O)N1CCC2(CC1)OCCO2 | -7% | -4% | -3% | 13% | -2%
CN(C)c1ccc(/C=C/C=C/c2sc3ccccc3[n+]2C)cc1 | · | · | -35% | ? | -26%
Cc1cc(/C=C2/C(=O)NC(=O)N(Cc3ccco3)C2=O)c(C)n1-c1ccccc1 | -28% | -3% | 0% | 5.4µM* | 1%
Cc1cc[c]([Sb]2[O]C([C@H](O)[C@H](O)C(=O)O)[C@@H](CO)[O]2)cc1 (stereo partly specified) | 3%[9.22 µM] | 0%[7.66 µM] | · | · | ·
CC(=O)Nc1ccccc1C(=O)OCc1ccccc1F | 24% | 0% | 17% | -4% | 16%
CN(C(=O)Oc1ccc(C(C)(C)C)cc1)c1ccccc1 | 12% | 5% | ? | 24µM* | 20%
FC(F)(F)c1ccc(CSc2ccccn2)cc1 | · | · | 7% | 15µM* | 1%
Cn1cnc2cc(NC(=O)c3ccc(Cl)cc3)ccc21 | 11µM* | 0% | 2.8µM* | 12µM* | 2.8µM*
COc1cc2c(cc1OC)[C@@]13CCN4C=C5CCO[C@H]6CC(=O)N2[C@@H]1C6[C@H]5C[C@H]43 (stereo partly specified) | -13%[9.22 µM] | -4%[7.66 µM] | · | · | ·
CC(=O)N1CCN(c2ccc(OCC3CO[C@@](Cn4ccnc4)(c4ccc(Cl)cc4Cl)O3)cc2)CC1 (stereo partly specified) | -69% | -5% | · | · | ·
Cc1cc(C)n(-c2ccc(NN=C(C#N)C#N)cc2)n1 | · | · | -1% | 15µM* | -1%
O=NN(c1ccccc1)c1ccccc1 | -6% | · | · | · | ·
Cc1nn(-c2ccccc2)c(Cl)c1/C=N\NC(=O)c1cnccn1 | ? | 2% | 22% | 6µM* | 16%
Cc1ccc(-n2c(O)c(/C=N/NC(=O)c3ccncc3)c(=O)[nH]c2=O)cc1C | ? | 0% | -6% | 0% | 0%
COc1ccc(-c2coc3cc(OC(=O)N4CCOCC4)ccc3c2=O)cc1 | · | · | ? | 24µM* | 23%
CN[C@H](Cc1ccccc1)c1cccc(OC)c1O | -20%[9.22 µM] | -1%[7.66 µM] | · | · | ·
COc1ccc(CN2C(=O)NC(=O)/C(=C\c3ccco3)C2=O)cc1 | 1% | -2% | -2% | 24µM* | -9%
O=[As](O)(O)c1ccc(N=Nc2ccc([As](=O)(O)O)cc2)cc1 | -8%[9.22 µM] | -2%[7.66 µM] | · | · | ·
O=C(Nc1ccc([As](=O)(O)O)cc1)Nc1cccc(Cl)c1Cl | -3%[9.22 µM] | -3%[7.66 µM] | · | · | ·
Nc1cc2nc3ccccc3nc2cc1N | · | · | 28% | 19µM* | ?
O=C(O)CCn1cc(C=C2C(=O)NC(=S)NC2=O)c(-c2ccccc2)n1 | 11% | -7% | 5% | 24µM* | 3%
O=C(Nc1ccccc1)Oc1ccccc1 | 25% | -6% | 1% | -11% | -3%
COc1ccccc1OCC(=O)N1CCCC(N(C)Cc2ccccc2)C1 (stereo unspecified) | · | · | -11% | 1% | 2%
CC(C)[C@@H](Br)C(=O)NCC(=O)O | -8%[9.22 µM] | -4%[7.66 µM] | · | · | ·
COc1ccc(-n2nc(C(=O)NCC(=O)N3CCC4(CC3)OCCO4)c3ccccc3c2=O)cc1 | · | · | ? | 1.1µM* | ?
CCN(CC)S(=O)(=O)c1ccc(NN=C(C#N)C#N)cc1 | · | -3% | -7% | ? | 1%
